Source: paper PMC5540273 (PLoS ONE, 2017)

What was measured:
Settings in all cases: concentration: 1 μM, replicates: in singlicate; n = 1
[1] = system: T1, PYK2
T1 construct: gene PTK2B

[2] = system: QSK
[3] = system: RAF1
[4] = system: RET
[5] = system: RIOK1
[6] = system: RIOK2
[7] = system: RIOK3
[8] = system: RIPK1
[9] = system: RIPK2
[10] = system: RIPK4
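Further: KINOMEscan kinase panel screen.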

Compound	%Inh [1]	%Inh [2]	%Inh [3]	%Inh [4]	%Inh [5]	%Inh [6]	%Inh [7]	%Inh [8]	%Inh [9]	%Inh [10]
Nc1nccc(-c2c(-c3ccc(F)cc3)ncn2C2CCN(CC(F)(F)F)CC2)n1 [SB-236560]	5%	0%	0%	12%	32%	0%	19%	0%	51%	72%
CNc1ncnc2[nH]ncc12 [SKF-18355]	0%	5%	23%	0%	0%	0%	0%	0%	0%	22%
Nc1nc(-c2ccc3c(N)n[nH]c3c2)cc(N2CCCC2)n1 [GSK2227430]	20%	0%	0%	0%	48%	2%	56%	0%	0%	11%
CCn1cnc2c(N)ncnc21 [GW345098]	8%	13%	3%	0%	30%	6%	8%	11%	1%	6%
O=C1NC(=O)C(N2CCc3ccccc32)=C1c1cccc(Cl)c1 [SB-408010]	12%	0%	0%	4%	5%	0%	30%	0%	0%	0%
